# Hits are enriched below; roughly 19% of the tested compounds scored in any of these assays.
# TDP1 cell noCPT: qHTS for Inhibitors of human tyrosyl-DNA phosphodiesterase 1 (TDP1): qHTS in cells in absence of CPT; hit rate 15% among 420,000; Potency, µM (titrated, usually from 46.2 µM), for the others: top-dose activity change, negative = growth inhibition, usual class: inhibitors; DT40 Tdp1-/- hTDP1 cells, no CPT, ATP luminescence, 48 h; also: nearly all actives have a fitted effect of over 55% in size
#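 Growth of hTDP1-complemented DT40 Tdp1-knockout cells is measured by ATP luminescence after at least 48 hr compound exposure at 37 °C, with DMSO substituting for the 20 nM CPT used in the parallel screen.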
# HT1080 IDH1KD tx: toxicity to HT-1080 IDH1 knockdown cells (counter line) | HT-1080 IDH1 knockdown viability, ATP luminescence, 48 h | Potency, µM (titrated, usually from 46.1 µM), without a hit: at the highest dose activity, negative = toxicity, usual class: cytotoxic | hit rate 2% among 360,000 | AID 686971;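 also: 0% = DMSO wells and -100% = cell-free medium wells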
#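 Cytotoxicity counter-line: IDH1KD HT-1080, 48 h, CellTiter-Glo. Curves classed by r2, magnitude and activity.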
# DT40 TDP1 CPT: growth inhibition of DT40 Tdp1-/-;hTDP1 cells with camptothecin (screen for TDP1 inhibitors). Potency, µM (top dose mostly 46.2 µM), inactives show at the highest dose activity change, negative = growth inhibition, usual class: inhibitors. chicken DT40 Tdp1-/-;hTDP1 cells + 20 nM CPT, ATP luminescence, 48 h. hit rate 12% among 420,000. AID 686979; also: nearly all actives have a fitted effect of over 55% in size
#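 Chicken DT40 Tdp1-/- cells stably complemented with human TDP1 were seeded at 400 cells/well in medium containing 20 nM camptothecin, exposed to pin-transferred compounds, and grown at 37 °C for at least 48 hr. Viability was read as ATP luminescence.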
# KB-V1 MDR tox: KB-V1 MDR subline cytotoxicity. KB-V1 MDR cells viability, CellTiter-Glo, 72 h. Potency, µM (highest dose often 46.1 µM), hits mostly cytotoxic. hit rate 3.4% among 400,000; also: nearly all actives have a fitted effect of over 60% in size
#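 Cytotoxicity via CellTiter-Glo luminescence after 72 h compound exposure at 37 degrees C. Cells: drug-selected KB-V1 line, DMEM phenol-red free plus 10% FBS. Compounds tested at multiple concentrations; normalized data fitted to concentration-effect curves.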
# HT1080NT lethal: kills 2HG-producing HT-1080-NT fibrosarcoma cells; AID 686970; Potency, µM (doses to about 46.1 µM), without a hit: top-dose activity, negative = less viability, most hits filed as cytotoxic; HT-1080-NT fibrosarcoma viability, CellTiter-Glo ATP luminescence, 48 h; hit rate 1.6% among 360,000;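 also: NT is the 2HG producing partner of a matched IDH1 knockdown line; 0% = DMSO-treated cells and -100% = media-only wells without cells; nearly all actives have a fitted effect of over 55% in size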
#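 HT-1080-NT fibrosarcoma cells (2HG-overproducing), 750 cells/well in RPMI with 5% FBS, dosed after 2 h and incubated 48 h at 37C. CellTiter-Glo luminescence normalized to DMSO and no-cell wells; concentration-response curves fitted and classed.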
# KB-3-1 tox: KB-3-1 parental cell cytotoxicity. KB-3-1 viability, CellTiter-Glo ATP luminescence, 72 h. hit rate 1.4% among 400,000. AID 1347075. Potency, µM (highest dose often 46.1 µM), usual class: cytotoxic; also: nearly all actives have a fitted effect of over 60% in size
#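 Using CellTiter-Glo luminescence, growth of non-resistant KB-3-1 adenocarcinoma cells is assessed 72 h after pin-tool compound addition at 37 °C. Normalized responses across the concentration series yield fitted curves.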
# * marks the source's active call; other numbers are inactive results; i = inactive; ? = inconclusive; . = no result given; [ ] = another dose, or the depositor's remark. Calls follow the shape of the dose curve; as a rule, active = well fitted curve in the direction sought with a large enough effect; inconclusive = small, poorly fitted or top-dose-only effect, or another doubt; inactive = no such curve, though single readings can be large; an effect the other way counts as inactive or inconclusive. Unless noted, % is scaled to controls: 0 for no effect and ±100 for the full control effect; potency is read from the fitted curve at half-maximal effect.
SMILES,TDP1 cell noCPT,HT1080 IDH1KD tx,DT40 TDP1 CPT,KB-V1 MDR tox,HT1080NT lethal,KB-3-1 tox
COc1ccc2oc(C(=O)OCC(=O)NCc3ccco3)c(C)c2c1,-27%,-28%,-3%,i,-27%,i
Cc1ccc(-n2c(SCC(=O)N3Cc4ccccc4CC3C(=O)O)nnc2-c2cccnc2)c(C)c1 (stereo not drawn),22%,3%,19%,?,2%,i
COc1ccc(-c2cc3nc(-c4ccccc4)cc(N4CCN(C(C)=O)CC4)n3n2)cc1,2.6µM*,16µM*,1%,i,?,i
CCC/C=C(\CCC)C(NC(=O)c1ccc(C(=O)OC)cc1)c1ccc(C(=O)OC)cc1 (stereo not drawn),7.3µM*,0%,9.2µM*,i,-25%,i
O=C(COc1ccccc1)NCc1ccccc1,-7%,10%,5%,i,11%,i
CCOC(=O)[C@]12CCCC=C1N(CCc1ccc(OC)c(OC)c1)C(=O)[C@H](CC(=O)N1CCSCC1)C2,?,21%,16µM*,?,14%,i
Cn1nc(C(C)(C)C)cc1C(=O)Sc1cccc(Br)c1,10µM*,?,3.7µM*,i,?,i
O=C(CCN1C(=O)C2C3CCC(C3)C2C1=O)Nc1cccc(Cl)c1 (stereo not drawn),0%,-4%,-3%,i,0%,?
CC(C)N(C)CCOC(=O)c1ccccc1Br,?,11%,16µM*,i,5%,i
O=C(CCc1nc(-c2ccccc2)no1)NC1CCCCC1,-17%,-10%,-26%,21µM*,-1%,i
CCOC(=O)c1c(CN2CCCCC2)n(C)c2cc(Br)c(OC)cc12,11µM*,-1%,?,i,17%,i
C#CCOCCOCCOCCNc1nc(N2CCOCC2)nc(N2CCN(C(=O)[C@H](CCC(=O)O)n3cc(C(N)[C@H](C)CC)nn3)CC2)n1 (stereo partly drawn),1%,2%,4%,i,4%,?
COc1cc(NC(=O)CSc2nc3ccccc3n2-c2ccccc2)c(C)cc1[N+](=O)[O-],?,-5%,?,8.2µM*,0%,i
Cc1cccc(-n2ccnc2SCC(=O)Nc2nc3ccccc3s2)c1,23µM*,.,?,i,.,i
CCOC(=O)[C@]12CCCC=C1N(CCc1ccc(OC)c(OC)c1)C(=O)[C@H](CC(=O)NCCCCc1ccccc1)C2,16µM*,?,?,21µM*,?,?
CCCc1nc2ccccc2n2c(-c3ccccc3)c3c(=O)n(C)c(=O)n(C)c3c12,?,.,13µM*,.,.,.
CC1=CC(=O)C(C(C)C)=C/C1=N/OC(=O)c1cccc([N+](=O)[O-])c1,12µM*,-17%[9.24 µM],23µM*,i,10µM*,i
CCOC(=O)c1c(NC(=O)CSc2nc(-c3ccc(OC)cc3)cc(C(F)(F)F)n2)sc(C)c1C,?,.,?,i,.,i
COc1ccc(-c2cc(-c3cc(F)ccc3O)[nH]n2)cc1OC,?,?,?,i,0%,i
O=S(=O)(Nc1cccc(-c2ccc(N3CCOCC3)nn2)c1)c1ccccc1C(F)(F)F,?,.,-26%,i,.,i
O=C(Cc1ccc(NC(=O)N2CCCCc3ccccc32)cc1)NCc1ccccc1Br,23µM*,.,?,i,.,i
CCCCNC(=O)CCn1c(=O)c2cccn2c2ccc(F)cc21,?,14%,?,i,17%,i
CCN(Cc1ccccc1)c1ccc(/C=N/N2CCOCC2)cc1,-16%,0%,-4%,i,-2%,i
O=C1c2ccccc2NC(c2c(Cl)cccc2Cl)N1Cc1ccccc1 (stereo not drawn),18µM*,?,16µM*,?,-27%,?
O=C(OCC(=O)N1CCCc2ccccc21)c1ccc(S(=O)(=O)C(F)F)cc1,3%,3%,7%,?,-2%,i
SMILES,TDP1 cell noCPT,HT1080 IDH1KD tx,DT40 TDP1 CPT,KB-V1 MDR tox,HT1080NT lethal,KB-3-1 tox
Cc1ccc(C(=O)Nc2nc(-c3ccc4c(c3)OCCO4)cs2)o1,?,9%,?,i,-4%,i
O=C(NNc1nc2ccc(Cl)cc2s1)c1cc(-c2cccs2)nc2ccccc12,5.2µM*,?,2.6µM*,?,?,?
Cc1c(NS(=O)(=O)c2cc(NC(=O)CCN3CCCC(C)C3)ccc2Cl)c(=O)n(-c2ccccc2)n1C (stereo not drawn),2%,-8%,11%,i,-4%,i
COc1ccc(-c2csc(N3CCN(C(=O)c4ccccc4)CC3)n2)cc1,?,0%,?,16µM*,5%,i
COC(=O)c1cnn2c(C)c(Cc3c(C)cc(C)cc3C)c(C)nc12,-20%,.,?,i,.,i
COc1ccc(S(=O)(=O)N(CC(=O)NCCSc2ccccc2)c2ccc(C)cc2)cc1,13µM*,.,18µM*,i,.,?
CN(C)C(=O)c1cccc(-c2cc(NC=O)c3ncc(-c4ccc(F)c(Cl)c4)n3c2)c1,23µM*,?,16µM*,i,?,i

# Screens from PubChem BioAssay.
